Experiment [1] in a line: qHTS assay to identify small molecule agonists of the hypoxia (HIF-1) signaling pathway - cell viability counter screen (AID 1224844; calls by dose curve; further: nearly all actives have a fitted effect of over 50% in size; further: potency means the concentration at half of the fitted maximal effect). In a few lines:
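HRE-bla ME-180 cells in medium with 0.5% dialyzed FBS were preincubated 5 hrs at 37C, exposed to compounds for 17 hrs, then viability was read as CellTiter-Glo luminescence after 30 min at room temperature, in the reporter wells.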

Experiment [2] is described as follows: qHTS assay to identify small molecule agonists of the hypoxia (HIF-1) signaling pathway (AID 1224846; active means well fitted activation curve with a large enough effect in the signal ratio in the repeat runs, not every such curve was filed as active; the % refers to the signal ratio). In a few lines:
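HRE-bla ME-180 cells (beta-lactamase reporter under hypoxia response element) were plated at 2,000 cells/well in medium with 0.5% dialyzed FBS, rested 5 hrs, then given compounds in DMSO for 17 hrs at 37C, 5% CO2. Reporter induction was read with CCF4-AM FRET substrate.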
In general terms: In qHTS, concentration-response curves come from the screen itself.

A short description of experiment [3]: qHTS assay to identify small molecule agonists of H2AX - cell viability counter screen (AID 1224847; calls by dose curve; further: top concentration of the series differs between compounds; nearly all actives have a fitted effect of over 30% in size). An outline of the steps: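 After overnight plating of 1000 CHO-K1 cells per well, a 15-concentration compound series was applied for 3 hr at 37C. Luminescence from CellTiter-Glo, read following 30 min at room temperature, reflected cell viability.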
The nature of experiment [4]: qHTS assay to identify small molecule antagonists of the estrogen related receptor (ERR) signaling pathway from Tox21 library (AID 1224848). Further: nearly all actives have a fitted effect of over 50% in size. In a few lines:
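ERR reporter cell line (from NTP) seeded 2,000 cells/well, rested 6 h at 37 C/5% CO2, then pin-dosed with compounds in DMSO. After 18 h at 37 C, ONE-Glo added; luminescence read after 30 min at room temperature.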

Experiment [5] can be described thus: qHTS assay to identify small molecule agonists of the estrogen related receptor (ERR) signaling pathway from Tox21 library (AID 1224849; calls by dose curve; further: nearly all actives have a fitted effect of over 15% in size). The following applies: ERR reporter cell line, ONE-Glo luciferase, 18 h; at 92.4 µM (top of the series). An outline of the steps:
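ERR reporter cell line (NTP) seeded, rested 6 h at 37 C/5% CO2, then pinned with Tox21 compounds in DMSO. After 18 h at 37 C, ONE-Glo luciferase luminescence was read following 30 min at room temperature.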

The nature of experiment [6]: qHTS RealTime-Glo MT Cell Viability Assay in HepG2 cells - 24 hour (AID 1224867). Further: nearly all actives have a fitted effect of over 50% in size. In a few lines: (§1)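 Cells + NanoLuc/prosubstrate dispensed (600 cells/well) → 5 h at 37 C/5% CO2 → compounds in DMSO transferred → 40 h incubation at 37 C, luminescence read at 0, 8, 16, 24, 32, 40 h.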
The nature of experiment [7]: qHTS RealTime-Glo MT Cell Viability Assay in HEK293 cells - 32 hour (AID 1224868). Further: nearly all actives have a fitted effect of over 50% in size. Further: potency means the concentration at half of the fitted maximal effect. In a few lines: (§2)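 Tox21 10K qHTS, HEK293, 600 cells/well, RealTime-Glo reagent co-dispensed with cells; 5 h preincubation, compound by pintool, 37 C, luminescence at 0–40 h.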
The nature of experiment [8]: qHTS RealTime-Glo MT Cell Viability Assay in HepG2 cells - 40 hour (AID 1224870). Further: nearly all actives have a fitted effect of over 50% in size. An outline of the steps: (§3)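 HepG2 cells (600/well) mixed with RealTime-Glo MT reagent, settled 5 h at 37 C/5% CO2 before compound addition. Nonlytic NanoLuc luminescence from viable-cell prosubstrate reduction read repeatedly during 40 h treatment at 37 C.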
Experiment [9] is described as follows: A CellTox Green Cytotoxicity Assay to monitor cytotoxicity in HEK293 cells - 40 hour (AID 1224871). Further: nearly all actives have a fitted effect of over 45% in size. Further: potency means the concentration at half of the fitted maximal effect. In a few lines: (§4)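 HEK293 cells premixed with CellTox Green dye were seeded at 600 cells/well and left 5 h at 37 C/5% CO2 before pin transfer of 23 nL compound in DMSO. Fluorescence from dye bound to dead-cell DNA was read during 40 h treatment.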
Experiment [10] is described as follows: qHTS RealTime-Glo MT Cell Viability Assay in HEK293 cells - 16 hour (AID 1224872). In a few lines:
as §2

Experiment [11] can be described thus: qHTS RealTime-Glo MT Cell Viability Assay in HepG2 cells - 8 hour (AID 1224873). Further: nearly all actives have a fitted effect of over 55% in size. An outline of the steps: as §3
Experiment [12] in a line: qHTS RealTime-Glo MT Cell Viability Assay in HEK293 cells - 40 hour (AID 1224874). Further: nearly all actives have a fitted effect of over 50% in size. Further: potency means the concentration at half of the fitted maximal effect. To be noted: RealTime-Glo luminescence; max response: stronger effect = lower value. An outline of the steps:
(§5)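 HEK293 cells mixed with RealTime-Glo reagents (NanoLuc plus cell-permeant prosubstrate) at 600 cells/well, preincubated 5 h at 37 C/5% CO2, then given 23 nL compound in DMSO. Nonlytic luminescence from viable cells was read at 0, 8, 16, 24, 32 and 40 h.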

Experiment [13] is described as follows: A CellTox Green Cytotoxicity Assay to monitor cytotoxicity in HEK293 cells - 24 hour (AID 1224875). Further: nearly all actives have a fitted effect of over 45% in size. In a few lines:
as §4

The nature of experiment [14]: A CellTox Green Cytotoxicity Assay to monitor cytotoxicity in HepG2 cells - 16 hour (AID 1224876). Further: nearly all actives have a fitted effect of over 45% in size. In a few lines:
(§6)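 HepG2 cells were seeded together with the CellTox Green dye at 600 cells/well, left 5 h at 37 C/5% CO2, then given compounds in DMSO. Fluorescence from dye bound to dead-cell DNA was read repeatedly over 40 h of treatment at 37 C.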

Experiment [15] in a line: qHTS RealTime-Glo MT Cell Viability Assay in HepG2 cells - 32 hour (AID 1224877). Further: nearly all actives have a fitted effect of over 55% in size. An outline of the steps:
as §1

Experiment [16] is described as follows: A CellTox Green Cytotoxicity Assay to monitor cytotoxicity in HepG2 cells - 24 hour (AID 1224878). Further: nearly all actives have a fitted effect of over 45% in size. Further: potency means the concentration at half of the fitted maximal effect. An outline of the steps:
as §6

Experiment [17] in a line: A CellTox Green Cytotoxicity Assay to monitor cytotoxicity in HepG2 cells - 40 hour (AID 1224879). Further: nearly all actives have a fitted effect of over 40% in size. Further: potency means the concentration at half of the fitted maximal effect. An outline of the steps:
as §6

A short description of experiment [18]: qHTS RealTime-Glo MT Cell Viability Assay in HEK293 cells - 0 hour (AID 1224880). An outline of the steps:
as §5

Experiment [19] can be described thus: qHTS assay to identify small molecule agonists of H2AX (AID 1224845; active means well fitted activation curve with a large enough effect in the signal ratio in the repeat runs, not every such curve was filed as active; the % refers to the signal ratio; further: potency means the concentration at half of the fitted maximal effect). In a few lines: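 Wild-type CHO-K1 cells, plated overnight, exposed 3hr at 37C to 15 concentrations (0.76% DMSO final). Lysed, then HTRF anti-pH2AX (S139) cryptate and anti-H2AX-d2 antibodies, 24 hr room temperature; 665/620 nm emission read.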
The nature of experiment [20]: A CellTox Green Cytotoxicity Assay to monitor cytotoxicity in HEK293 cells - 0 hour (AID 1224869). Further: nearly all actives have a fitted effect of over 50% in size. In a few lines:
as §4

Where “and” joins values, the source holds several entries; their conditions need not be identical. Equal entries are not always repeated. Records with an inconclusive call do not appear. The source holds several records for some structures; these can differ, active in one and inactive in another. Calls of active or inactive are those of the source. Unless noted, the call rests on the fitted dose curve; in most records, active means well fitted curve in the direction sought with a large enough effect in the repeat runs; inconclusive means weak or mixed curves; inactive means no such curve, though single readings can be large; an effect the other way counts as inactive or inconclusive.
On the % scale 0 is the no-effect control and ±100 the full control effect.

`O=C(Cc1ccccc1)OCCc1ccccc1`: the Potency result in [1], in [3], in experiment [4], in [6], in experiment [7] and in experiment [8] was “inactive” throughout. In addition, the Potency entry in [9], in experiment [10], in experiment [11], in experiment [13], in experiment [14] and in experiment [15] was “inactive” throughout. Further, the Potency entry in [16] and in experiment [17] was “inactive” throughout. The compound was classed as inactive in experiment [2] and in experiment [18]. For the same compound, in experiment [5], the activity change, positive = activation was -0.535% (inactive). The max response in [12] was 2.91% (inactive).
As for `CCCCCCCCCCCCCCCl`, the Potency entry in [1], in experiment [19], in [3], in experiment [6], in [7] and in [20] was “inactive” each time. Besides, the Potency entry in [8], in [9], in experiment [10], in [13], in [14] and in experiment [15] was “inactive” in each case. The Potency entry in experiment [16] and in experiment [17] was “inactive” in each case. In [12], the max response is 1.34% (inactive). Also, the call in [18] was inactive.
As to `CCC1CCC(=O)O1` (stereo not drawn), the Potency result in experiment [1], in [19], in experiment [3], in experiment [6], in experiment [7] and in experiment [20] was “inactive” throughout. For the same compound, the Potency result in experiment [8], in experiment [9], in experiment [10], in experiment [11], in [13] and in experiment [14] was “inactive” throughout. The Potency entry in [16] and in experiment [17] was “inactive” in each case. Moreover, in experiment [12], the max response is 8.21% (inactive). The outcome in experiment [18] was inactive.
Turning to `CCOc1cccc(C2(N3CCN(c4ccccc4)CC3)CCC(C)CC2)c1` (stereo not drawn), the Potency entry in experiment [1], in [19], in [3], in experiment [6], in [7] and in experiment [20] was “inactive” throughout. In addition, the Potency result in [8], in experiment [9], in experiment [10], in experiment [11], in experiment [13] and in experiment [15] was “inactive” each time. Moreover, the Potency result in [16] and in experiment [17] was “inactive” in each case. In experiment [12], the max response was -7.17% (inactive). Further, the result in experiment [18] was inactive.
As for `O=C(O)C(F)(F)C(F)(F)C(F)(F)C(F)(F)C(F)(F)F`, the Potency entry in [1], in experiment [19], in experiment [3], in experiment [6], in [7] and in [20] was “inactive” throughout. Besides, the Potency entry in experiment [8], in experiment [9], in [10], in [11], in experiment [13] and in [14] was “inactive” each time. The Potency result in experiment [16] and in experiment [17] was “inactive” in each case. The max response in experiment [12] is -1.16% (inactive). Moreover, in [18], the call was inactive.
In the case of `c1ccc2c(c1)-c1cccc3cccc-2c13`, the Potency result in [1], in experiment [19], in [3], in experiment [6], in [7] and in experiment [8] was “inactive” throughout. Moreover, the Potency entry in experiment [10], in [11], in experiment [13], in experiment [14], in experiment [15] and in experiment [16] was “inactive” in each case. For the same compound, in experiment [17], the Potency result was “inactive”. Further, the Potency entry in [9] was “inactive and 43.6 µM (active)”. Also, in experiment [12], the max response was -7% (inactive) and -12.1% (inactive). Also, the compound was classed as inactive in [18].
As to `O=C(CCl)CCl`, the Potency in experiment [1] is 21.9 µM (active); in experiment [19] it was 104 µM (active); in experiment [7], 18 µM (active) and 19.5 µM (active); in experiment [9], 21.9 µM (active); in experiment [12] it was 18 µM (active) and 21.9 µM (active); in [16], 22.7 µM (active). In addition, the Potency in [17] is 25.5 µM (active). For the same compound, the Potency result in experiment [3], in [6], in [8], in experiment [11], in experiment [13] and in experiment [14] was “inactive” throughout. The Potency result in [15] was “inactive”. In addition, the result in [18] was inactive.

For the origin of these results see PubChem BioAssay (Tox21).
